# Hits are enriched below; roughly 2.5% of the tested compounds scored in any of these assays.
# Cruzain inh noDet: qHTS Assay for Promiscuous and Specific Inhibitors of Cruzain (without detergent); Cruzipain (Trypanosoma cruzi), P25779; purified cruzain, Z-FR-AMC fluorescence, no detergent; Potency, µM, hits mostly inhibitors; hit rate 2.3% among 200,000; AID 1476, 2009; also: nearly all actives have a fitted effect of over 40% in size
# Target sequence (P25779 123-467 limits assumed): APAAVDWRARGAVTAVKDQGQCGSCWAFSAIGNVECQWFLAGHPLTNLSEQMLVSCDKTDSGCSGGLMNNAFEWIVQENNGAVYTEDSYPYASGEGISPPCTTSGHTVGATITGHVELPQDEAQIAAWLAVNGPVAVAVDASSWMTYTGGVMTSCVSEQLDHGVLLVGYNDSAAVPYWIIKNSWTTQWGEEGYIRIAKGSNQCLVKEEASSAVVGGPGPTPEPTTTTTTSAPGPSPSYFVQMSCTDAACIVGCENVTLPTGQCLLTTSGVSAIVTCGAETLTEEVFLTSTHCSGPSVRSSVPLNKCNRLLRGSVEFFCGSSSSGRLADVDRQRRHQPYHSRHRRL
#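 Purified cruzain at 1.5 nM, pre-incubated 15 min with compound at room temperature in 100 mM sodium acetate pH 5.5, 5 mM DTT, 0.00005% Triton X-100. Reaction started with 2 uM Z-FR-AMC; AMC fluorescence increase over 60 s gives rate.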
# Cruzain Triton: qHTS Assay for Promiscuous and Specific Inhibitors of Cruzain (with detergent). purified cruzain, Z-FR-AMC fluorescence, 0.01% Triton. Potency, µM, most hits filed as inhibitors. hit rate 0.43% among 200,000. AID 1478, 2009; also: nearly all actives have a fitted effect of over 40% in size
#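 Detergent-containing run (0.01% Triton X-100) in acetate buffer pH 5.5 with 5 mM DTT: enzyme at 1.5 nM final, 15 min compound preincubation at room temperature, then 2 uM Z-FR-AMC substrate. Activity taken as 60 s fluorescence increase at 360/450 nm.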
# Numbers stand for hits; – = inactive; ? = inconclusive. Calls follow the shape of the dose curve; as a rule, active = well fitted curve in the direction sought with a large enough effect; inconclusive = small, poorly fitted or top-dose-only effect, or another doubt; inactive = no such curve, though single readings can be large; an effect the other way counts as inactive or inconclusive.
SMILES,Cruzain inh noDet,Cruzain Triton
CCn1c(NC(=O)Nc2cccc(C)c2C)cc2sccc21,25µM,–
COc1cc(NC(=O)CSc2nc3ncccc3o2)cc(OC)c1,–,–
Cc1ccc(CN(C(=O)COc2cccc(Cl)c2)c2ccccn2)o1,–,–
COC(=O)c1cccc(Nc2c(-c3ccc(OC)cc3)nc3nc[nH]n23)c1,–,–
O=C(CN1C(=O)COc2ccc(S(=O)(=O)N3CCOCC3)cc21)N1CCN(c2ccccc2F)CC1,–,–
Oc1c(C(Nc2nc3ccccc3s2)c2ccco2)ccc2cccnc12 (centres undefined),7.9µM,–
COc1ccc(NC(=O)Cn2c(=O)n(-c3ccc(Cl)cc3)c(=O)c3c(C)c(C(=O)N(C)C)sc32)cc1Cl,–,–
CCN(CC)c1ccc(NC(=O)c2cnc3c(-c4ccccc4)c(C)nn3c2C)c(C)c1,–,–
CC(C)c1ccc(Nc2ncnc3onc(-c4ccc(F)cc4)c23)cc1,–,–
O=C(Nc1nc(-c2ccc(S(=O)(=O)N3CCCCCC3)cc2)cs1)c1ccccc1,10µM,–
CCc1ccc(CNc2ncc(-c3cccc(OC)c3)n2C)cc1,–,–
COC(=O)c1ccccc1NC(=O)c1cc2sccc2n1C,–,–
CCCC(=O)Nc1sc(C)c(-c2ccc(C(C)CC)cc2)c1C#N (centres undefined),7.94µM,–
CCOC(=O)c1ccc(NC(=O)Nc2ccc3c(c2)OCCO3)cc1,–,–
CN(C)c1ccc(/C=C2\SC(=O)N(CC(O)Cn3c4ccccc4c4ccccc43)C2=O)cc1 (centres undefined),5µM,–
Cc1ccc([N+](=O)[O-])cc1-c1ccc(/C=N\n2nnnc2N)o1,–,–
COc1ccccc1-c1noc(-c2ccc(NC(C)C)c([N+](=O)[O-])c2)n1,–,–
Cc1cccc(S(=O)(=O)c2c(N)n(/N=C/c3ccccc3)c3nc4ccccc4nc23)c1,4µM,–
COc1cccc(OCc2cc(=O)n3c(-c4ccccc4)csc3n2)c1,–,–
O=C(CSc1ccccc1)N1CCc2c([nH]c3ccccc23)C1c1ccc(Cl)cc1 (centres undefined),13µM,–
Cc1ccc(C(=O)NC(=S)Nc2ccccc2N2CCCC2)cc1[N+](=O)[O-],–,–
O=C(Nc1nnc(COc2ccc(Cl)cc2)s1)C1CCCO1 (centres undefined),–,–
O=C(N/N=C/C=C\c1ccccc1[N+](=O)[O-])c1cccs1,–,–
O=C(CC1SC(=Nc2ccccc2)N(CCCO)C1=O)Nc1ccc(Cl)cc1 (centres undefined),?,–
Cc1nn(-c2ccccc2)c2c1N(CC(=O)N1CCN(c3cccc(Cl)c3)CC1)C(=O)CS2,–,–
SMILES,Cruzain inh noDet,Cruzain Triton
CCOc1ccccc1NC1(c2ccccc2)C(=O)c2ccccc2C1=O,?,–
CCN(C(=O)c1oc2ccc(S(=O)(=O)N3CCCCCC3)cc2c1C)c1ccccc1,–,–
Cc1ccc(N2CCN(C(=O)NCc3noc4ccccc34)CC2C)cc1 (centres undefined),–,–
Cc1ccc(NC(=O)N(Cc2cccs2)Cc2cc3cc4c(cc3[nH]c2=O)OCO4)cc1,?,–
CCOc1ccc2c(C)nc(NC3=NC(C)(C)C=C(C)N3)nc2c1,15.8µM,15.8µM
O=C(Cn1c(=O)n(Cc2ccc(C(=O)NCc3ccc4c(c3)OCO4)cc2)c(=O)c2ccccc21)Nc1ccccc1F,12.6µM,–
COC(=O)c1cc(Br)ccc1-c1ccc(/C=N/n2nnnc2N)o1,13µM,–
O=S(=O)(CCC(F)=C(F)F)c1nnnn1C1CCCCC1,–,–
Cc1ccc(OC(C)C(=O)Nc2nonc2-c2ccc(Br)cc2)cc1C (centres undefined),–,–
COc1ccc2nc(SCC(=O)Nc3ccc(S(=O)(=O)N4CCCC4)cc3)c(C#N)cc2c1,13µM,–
COc1ccc2c(=O)c3c(=O)n(Cc4ccco4)c(C(C)C)nc3oc2c1,32µM,?
c1ccc(-c2ccc(N3CC4(CCNCC4)C3)cc2)cc1,?,–
CC(C)n1cc(/C=N\NC(=O)c2cc3c(ccc4ccccc43)o2)c2ccccc21,5µM,–
CC(=O)Nc1ccc(S(=O)(=O)Nc2ccc(-c3cn4c(C)csc4n3)cc2)cc1,?,–
CCCCCCC(=O)N(O)C1CC(=O)N(c2ccc(Br)cc2)C1=O (centres undefined),10µM,–
CCC(=O)Nc1nnc(Sc2ccc(N(C)C)cc2)s1,–,–
NC(=S)N/N=C/c1ccc2ccccc2c1,0.79µM,2.2µM
O=C(CCS(=O)(=O)c1ccccc1)Nc1ccc(-c2nc3ccccc3s2)c(O)c1,10µM,–
CC1=C[N+](=O)c2ccccc2[N+]1=O,–,–
COc1ccc(CCC(=O)N2CCc3c([nH]c4ccccc34)C2c2ccc(F)cc2)cc1 (centres undefined),?,–
CCc1ccc(CNC(=O)c2ccc3c(c2)c(C)c(C)n3Cc2ccccc2)cc1,32µM,–

# From PubChem BioAssay
